Assay [1] can be described thus: small molecules captured by biotinylated probe aFSTL3 – biochemical, small-molecule microarray, fluorescence 635/667, stem cell growth factor project, primary screen (AID 1064).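 Note: measures binding of the biotinylated anti-FSTL3 antibody to printed compounds.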 As to conditions: higher = more signal.
Assay [2] is described as follows: binders from COS7 lysate, DM2A8 probe, primary screen, torsin A project, cell lysate, small-molecule microarray, fluorescence 635/667 (AID 1065). The conditions noted are these: higher = more signal, COS7 lysate expressing mutant human TOR1A.
The nature of assay [3]: small molecules captured by biotinylated probe aFGF2 – biochemical, small-molecule microarray, fluorescence 635/667, stem cell growth factor project, primary screen (AID 1067).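 Note: measures binding of biotinylated aFGF2 protein to printed compounds on slides; z-score merges feature fluorescence and signal-to-noise across triplicate slides.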 The conditions noted are these: higher = more signal.
The nature of assay [4]: small molecules captured by biotinylated probe aFGF10 – biochemical, small-molecule microarray, fluorescence 635/667, stem cell growth factor project, primary screen (AID 1071).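 Note: score merges 667 nm spot intensity and signal to noise from triplicate slides.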 The conditions noted are these: higher = more signal.
For assay [5], the target named is Neurogenic locus notch homolog protein 2 (Homo sapiens) (UniProt Q04721). Description: small molecules binding Notch2 protein – biochemical, small-molecule microarray, 635 nm fluorescence, stem cell growth factors, primary screen (AID 1073). The conditions noted are these: higher = more signal.
Assay [6] addresses Pro-neuregulin-1, membrane-bound isoform (Homo sapiens) (UniProt Q02297). Description: small molecules binding neuregulin-1 protein – biochemical, small-molecule microarray, fluorescence 635/667, psychiatric disease protein project, primary screen (AID 1075).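 Note: score combines 667 nm spot fluorescence with signal to noise.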 The conditions noted are these: NRG1 binding, 635 nm fluorescence, higher = more signal.
Assay [7] concerns Neuregulin-1 EGF-like domain. Description: small molecules binding NRG1 EGF domain – biochemical, small-molecule microarray, 635 nm fluorescence, primary screen (AID 1081).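 Note: binding of the protein to compounds printed on small-molecule microarray slides.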 As to conditions: higher = more signal.
Assay [8] can be described thus: FRG1 expression reporter modulators in myotubes – cell-based, C2C12 myotubes, firefly/Renilla luciferase, luminescence, FRG1 inhibition for FSHD, primary screen (AID 1084). The conditions noted are these: FRG1 promoter luciferase, higher = more signal, called active from +8 up or from −8 down.
Assay [9] is described as follows: small molecules captured by biotinylated probe aFST – biochemical, small-molecule microarray, fluorescence 635/667, stem cell growth factor project, primary screen (AID 1086).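 Note: score merges 667 nm fluorescence with signal-to-noise of each printed compound spot.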 The conditions noted are these: higher = more signal.
Assay [10] is described as follows: binders of probe aHhip on microarray, primary screen, stem cell growth factor project, biochemical, small-molecule microarray, fluorescence 635/667 (AID 1087).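 Note: score merges spot fluorescence at 667nm with spot signal to noise ratio.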 The conditions noted are these: higher = more signal.
For assay [11], the system named is PRMT1 (protein arginine N-methyltransferase 1). The experiment in a line: small molecules binding arginine methyltransferase PRMT1 – biochemical, small-molecule microarray, 635 nm fluorescence, primary screen (AID 1088).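 Note: binding of Prmt1 protein to compounds spotted on small-molecule microarray slides.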 The conditions noted are these: higher = more signal.
Assay [12] is described as follows: growth effects on S. cerevisiae YJM789 – YJM789 clinical isolate, OD600, 24 h, basal, primary screen (AID 1089).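 Note: growth of clinical yeast isolate S. cerevisiae YJM 789 seeded 1000 cells per well; test concentration not given here.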 As to conditions: higher = more signal, called active from +8 up or from −8 down.
The nature of assay [13]: S. pombe growth modifiers, basal conditions – strain 972, OD600, 24 h, no modulator, primary screen (AID 1090).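 Note: basal condition with compound alone and no growth modifier present; test concentration not given here.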 The conditions noted are these: S. pombe 972 growth, higher = more signal, called active from +8 up or from −8 down.
Assay [14] is described as follows: budding yeast growth modifiers under rapamycin – strain BY4716, OD600, 96 h, primary screen (AID 1091). Note: test concentration not given here. As to conditions: S. cerevisiae BY4716 + rapamycin, higher = more signal, called active from +8 up or from −8 down.
The target in assay [15] is Torsin-1A-interacting protein 2 (Homo sapiens) (UniProt Q8NFQ8). The experiment in a line: small molecules binding lysate-expressed LULL1 – cell lysate, human LULL1 lysate, 635/667 nm fluorescence, primary screen (AID 1092).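 Note: score merges per-feature 667 nm fluorescence with signal-to-noise.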 The conditions noted are these: small-molecule microarray, hLULL1 lysate binding, 635 nm fluorescence; higher = more signal.
Assay [16] can be described thus: optical density change of DRC41 E. coli – strain DRC41, OD650, 24 h, E. coli filamentation project, primary screen (AID 1093).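 Note: MC1000 strain lacking acrAB efflux and sulA so SOS filamentation is blocked; test concentration not given here.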 The conditions noted are these: E. coli DRC41 growth, higher = more signal, called active from +8 up or from −8 down.
The nature of assay [17]: probe aLefty2 binding to arrayed compounds – biochemical, biotinylated probe, 635/667 nm fluorescence, primary screen (AID 1094).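 Note: score merges spot fluorescence near 667 nm with spot signal-to-noise ratio.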 The conditions noted are these: small-molecule microarray, higher = more signal.
Assay [18] deals with Noggin (protein binding on small-molecule microarray). The experiment in a line: small molecules binding Noggin protein – biochemical, 635/667 nm fluorescence, primary screen (AID 1095).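 Note: score merges 667 nm feature fluorescence with signal to noise over triplicate slides.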 As to conditions: 635 nm fluorescence, higher = more signal.
The target in assay [19] is Neurogenic locus notch homolog protein 3 (Homo sapiens) (UniProt Q9UM47). The experiment in a line: small molecules binding NOTCH3 protein – biochemical, 635/667 nm fluorescence, primary screen (AID 1096). The conditions noted are these: small-molecule microarray, 635 nm fluorescence, higher = more signal.
A short description of assay [20]: probe aEGFR binding to arrayed compounds – biochemical, biotinylated probe, 635/667 nm fluorescence, primary screen (AID 1097).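 Note: probe is a biotinylated anti-EGFR antibody binding compounds printed on slides; score combines fluorescence near 667 nm and signal to noise of each spot.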 The conditions noted are these: small-molecule microarray, higher = more signal.

Activity calls are given as the source filed them.

Pro-neuregulin-1, membrane-bound isoform (Homo sapiens), sequence (Q02297 whole entry, looked up, the tested form may be a part, canonical isoform): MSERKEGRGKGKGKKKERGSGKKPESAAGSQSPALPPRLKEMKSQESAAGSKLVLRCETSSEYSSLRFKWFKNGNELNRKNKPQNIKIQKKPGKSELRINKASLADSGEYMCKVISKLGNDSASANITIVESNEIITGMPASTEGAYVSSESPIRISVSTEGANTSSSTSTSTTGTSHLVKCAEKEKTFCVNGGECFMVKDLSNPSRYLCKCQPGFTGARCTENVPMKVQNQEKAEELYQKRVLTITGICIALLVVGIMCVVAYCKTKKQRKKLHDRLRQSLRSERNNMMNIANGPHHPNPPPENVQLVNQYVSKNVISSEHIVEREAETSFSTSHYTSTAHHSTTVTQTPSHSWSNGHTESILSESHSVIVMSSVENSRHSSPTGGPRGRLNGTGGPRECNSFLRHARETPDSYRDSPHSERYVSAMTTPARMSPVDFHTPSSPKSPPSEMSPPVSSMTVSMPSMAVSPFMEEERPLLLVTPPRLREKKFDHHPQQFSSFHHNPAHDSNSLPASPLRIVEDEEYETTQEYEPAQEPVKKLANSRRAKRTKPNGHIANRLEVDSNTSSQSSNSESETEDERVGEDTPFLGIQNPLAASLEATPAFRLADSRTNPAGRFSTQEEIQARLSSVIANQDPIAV
Torsin-1A-interacting protein 2 (Homo sapiens), sequence (Q8NFQ8 whole entry, looked up): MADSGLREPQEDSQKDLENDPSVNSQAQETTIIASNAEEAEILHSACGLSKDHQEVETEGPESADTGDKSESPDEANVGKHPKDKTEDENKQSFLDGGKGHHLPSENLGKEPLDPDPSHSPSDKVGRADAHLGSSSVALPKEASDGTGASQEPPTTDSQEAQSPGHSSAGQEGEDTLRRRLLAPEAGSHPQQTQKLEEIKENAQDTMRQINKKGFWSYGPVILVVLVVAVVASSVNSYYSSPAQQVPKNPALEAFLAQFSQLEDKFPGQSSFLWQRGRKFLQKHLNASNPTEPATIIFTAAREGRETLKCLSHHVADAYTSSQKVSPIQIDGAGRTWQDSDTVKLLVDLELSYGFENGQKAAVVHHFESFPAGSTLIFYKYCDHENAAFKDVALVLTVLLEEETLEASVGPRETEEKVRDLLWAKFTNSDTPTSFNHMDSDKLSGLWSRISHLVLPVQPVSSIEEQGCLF
Neurogenic locus notch homolog protein 2 (Homo sapiens), sequence (Q04721 whole entry, looked up, canonical isoform): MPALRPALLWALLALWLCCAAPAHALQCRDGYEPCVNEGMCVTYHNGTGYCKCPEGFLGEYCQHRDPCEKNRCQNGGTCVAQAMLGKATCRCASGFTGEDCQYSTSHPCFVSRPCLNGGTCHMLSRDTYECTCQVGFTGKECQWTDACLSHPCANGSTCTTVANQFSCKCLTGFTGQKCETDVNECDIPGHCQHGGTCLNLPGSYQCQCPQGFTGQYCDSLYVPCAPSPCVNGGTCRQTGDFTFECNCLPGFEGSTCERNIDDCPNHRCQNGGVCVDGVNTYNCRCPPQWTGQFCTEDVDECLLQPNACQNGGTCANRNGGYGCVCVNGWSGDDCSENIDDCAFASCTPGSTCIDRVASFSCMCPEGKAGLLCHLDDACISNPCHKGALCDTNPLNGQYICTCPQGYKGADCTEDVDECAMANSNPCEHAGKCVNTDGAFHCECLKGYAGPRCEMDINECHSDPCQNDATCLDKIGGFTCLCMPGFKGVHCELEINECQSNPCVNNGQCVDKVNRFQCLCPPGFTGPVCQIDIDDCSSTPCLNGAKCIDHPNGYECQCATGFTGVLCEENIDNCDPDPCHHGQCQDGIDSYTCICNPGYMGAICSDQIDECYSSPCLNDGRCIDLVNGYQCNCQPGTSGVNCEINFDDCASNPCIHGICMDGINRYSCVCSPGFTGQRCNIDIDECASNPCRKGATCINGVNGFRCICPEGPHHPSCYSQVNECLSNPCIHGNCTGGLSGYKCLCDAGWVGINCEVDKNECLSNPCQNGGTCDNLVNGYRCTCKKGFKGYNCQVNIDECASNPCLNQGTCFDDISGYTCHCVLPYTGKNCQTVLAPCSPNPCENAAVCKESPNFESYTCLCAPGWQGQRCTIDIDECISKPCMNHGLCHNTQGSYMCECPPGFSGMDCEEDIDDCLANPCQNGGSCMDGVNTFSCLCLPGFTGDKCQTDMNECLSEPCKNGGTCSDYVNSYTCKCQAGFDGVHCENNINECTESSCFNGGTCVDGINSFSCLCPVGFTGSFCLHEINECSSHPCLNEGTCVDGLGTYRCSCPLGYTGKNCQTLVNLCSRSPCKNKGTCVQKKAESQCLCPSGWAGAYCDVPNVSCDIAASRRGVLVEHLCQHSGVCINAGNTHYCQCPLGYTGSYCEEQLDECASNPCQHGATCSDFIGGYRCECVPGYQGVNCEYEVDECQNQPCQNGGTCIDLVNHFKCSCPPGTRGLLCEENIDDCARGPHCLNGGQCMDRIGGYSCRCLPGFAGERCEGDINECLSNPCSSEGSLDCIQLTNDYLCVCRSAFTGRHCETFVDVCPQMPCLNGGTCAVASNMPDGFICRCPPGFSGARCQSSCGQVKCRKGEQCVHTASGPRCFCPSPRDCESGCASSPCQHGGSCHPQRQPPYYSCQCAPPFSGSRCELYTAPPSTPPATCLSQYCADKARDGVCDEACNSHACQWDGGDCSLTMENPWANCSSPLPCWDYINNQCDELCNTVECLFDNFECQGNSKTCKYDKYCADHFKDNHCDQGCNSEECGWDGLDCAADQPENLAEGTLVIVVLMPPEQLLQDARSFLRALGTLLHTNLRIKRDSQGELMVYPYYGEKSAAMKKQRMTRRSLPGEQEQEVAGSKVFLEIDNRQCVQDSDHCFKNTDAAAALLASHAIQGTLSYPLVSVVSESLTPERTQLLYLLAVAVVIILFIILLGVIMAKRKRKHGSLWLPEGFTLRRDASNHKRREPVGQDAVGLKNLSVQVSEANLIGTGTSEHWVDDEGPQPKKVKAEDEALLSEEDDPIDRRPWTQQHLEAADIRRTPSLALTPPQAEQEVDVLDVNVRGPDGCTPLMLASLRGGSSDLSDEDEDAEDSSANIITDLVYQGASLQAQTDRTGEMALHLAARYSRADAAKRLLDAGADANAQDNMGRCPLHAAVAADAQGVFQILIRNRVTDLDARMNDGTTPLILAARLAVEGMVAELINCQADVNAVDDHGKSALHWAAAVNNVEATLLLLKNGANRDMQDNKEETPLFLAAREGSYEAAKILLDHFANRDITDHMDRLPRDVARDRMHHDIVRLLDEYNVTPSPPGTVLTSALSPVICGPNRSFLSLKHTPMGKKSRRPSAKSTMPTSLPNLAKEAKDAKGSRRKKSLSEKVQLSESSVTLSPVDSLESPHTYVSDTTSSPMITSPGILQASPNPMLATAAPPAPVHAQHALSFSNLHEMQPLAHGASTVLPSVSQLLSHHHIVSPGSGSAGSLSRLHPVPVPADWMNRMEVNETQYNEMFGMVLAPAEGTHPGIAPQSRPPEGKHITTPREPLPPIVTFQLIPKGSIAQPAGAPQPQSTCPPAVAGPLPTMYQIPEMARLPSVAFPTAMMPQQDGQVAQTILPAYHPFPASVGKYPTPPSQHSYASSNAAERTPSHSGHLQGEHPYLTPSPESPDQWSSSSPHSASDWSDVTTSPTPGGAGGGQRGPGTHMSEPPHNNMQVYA

Take `COc1ccc2c(c1)O[C@@H](c1cccc(C(F)(F)F)c1)[C@H](O)C2=O`: the composite z-score in [1] was -0.609; in assay [2], -0.184; in [3], -0.131; in assay [4], 0.452; in assay [5], 0.242; in [6], 0.0761. The composite z-score was 0.4 in [7]; 0.0335 in assay [9]; -0.236 in assay [10]; 0.222 in [11]; 1.19 in assay [15]; -0.261 in assay [17]. The composite z-score in [18] worked out at 0.614; in assay [19] it was 0.661; in assay [20], 0.0251. Also, the z-score in assay [8] is -0.682 (inactive); in [12], -3.42 (inactive); in [13] it was -6.34 (inactive); in [14] it was -0.489 (inactive); in assay [16], 1.2 (inactive).

Regarding `CC(=O)OC[C@H]1O[C@@H](ON=C2[C@H]3CCn4c(=O)n(-c5ccccc5)c(=O)n4[C@H]3[C@H](O)[C@@H]3O[C@H]23)[C@H](OC(C)=O)[C@@H](OC(C)=O)[C@@H]1OC(C)=O`, the composite z-score is -0.512 in assay [1]; 0.617 in assay [2]; -0.0787 in [3]; 0.582 in assay [4]; 0.396 in assay [5]; 0.471 in assay [6]. The composite z-score in assay [7] is 0.711; in [9] it was 0.259; in [10], -0.0024; in assay [11], 1.02; in assay [15], 1.37; in [17] it was -0.0409. Moreover, the results for the composite z-score in assay [18], in [19] and in [20] were 0.349, 0.785 and -0.0485, respectively. Also, the z-score was 0.295 (inactive) in assay [8]; -0.436 (inactive) in assay [12]; -0.598 (inactive) in assay [13]; 0.083 (inactive) in assay [14]; 0.0967 (inactive) in assay [16].

Regarding `CC(C)[C@@H](OCc1ccccc1)[C@H](C)CON=C1[C@H]2CCn3c(=O)n(-c4ccccc4)c(=O)n3[C@H]2[C@H](O)[C@@H]2O[C@H]12`, the composite z-score was -0.375 in assay [1]; 0.616 in [2]; 0.0362 in assay [3]; 0.84 in assay [4]; 0.541 in assay [5]; 0.246 in assay [6]. Besides, the composite z-score in assay [7] was 0.218; in assay [9] it was 0.369; in assay [10] it was -0.126; in assay [11] it was 0.462; in [15] it was 1.56; in assay [17], -0.0063. Moreover, the composite z-score was 0.439 in [18], 0.597 in [19] and -0.067 in [20]. Further, the z-score is -0.157 (inactive) in assay [8]; -1.48 (inactive) in assay [12]; -7.06 (inactive) in assay [13]; -0.882 (inactive) in [14]; 0.222 (inactive) in assay [16].

Regarding `COC(=O)CC=C1c2ccccc2[C@H](OC)[C@H]1C`, the composite z-score was -0.033 in assay [1]; -0.113 in assay [2]; -0.0044 in assay [3]; 0.234 in [4]; -0.0929 in [5]; -0.395 in assay [6]. Besides, the composite z-score is -0.293 in [7]; 0.137 in [9]; -0.0296 in [10]; -0.32 in assay [11]; -0.655 in assay [15]; -0.0732 in assay [17]. Also, the composite z-score was 0.189 in [18], -0.562 in [19] and -0.0657 in assay [20]. In addition, the z-score is 0.009 (inactive) in assay [8]; 0.649 (inactive) in [12]; 0.863 (inactive) in assay [13]; 0.387 (inactive) in [14]; 0.194 (inactive) in assay [16].

`O=C1C[C@H](c2ccccc2)[C@H](c2ccc(Br)cc2)O1`: the composite z-score in [1] is -0.295; in assay [2] it was 0.246; in [3] it was -0.0761; in assay [4], 0.289; in assay [5], 0.0429; in assay [6] it was -0.482. For the same compound, the composite z-score is -0.293 in [7]; 0.133 in [9]; -0.0994 in assay [10]; -0.146 in assay [11]; -0.247 in [15]; -0.224 in assay [17]. Moreover, the figures for the composite z-score in assay [18], in assay [19] and in assay [20] were 0.401, -0.489 and -0.17, respectively. In addition, the z-score in [8] is -0.78 (inactive); in assay [12], -3.83 (inactive); in assay [13] it was -11.8 (active); in [14], -1.84 (inactive); in assay [16] it was 0.421 (inactive).

The values are drawn from PubChem BioAssay.
